Measurements reported in ChEMBL document CHEMBL2218924, “A broad activity screen in support of a chemogenomic map for kinase signalling research and drug discovery” (Biochem J, 2013).

Legend:
[1] = target: T1, CDK9/cyclin T1 (Homo sapiens) (UniProt O60563+P50750); details: at 1 µM
[2] = target: T1, CDK9/cyclin T1 (Homo sapiens); details: at 10 µM
[3] = target: T2, Serine/threonine-protein kinase Chk1 (Homo sapiens) (UniProt O14757); details: at 1 µM
T2 sequence (whole entry): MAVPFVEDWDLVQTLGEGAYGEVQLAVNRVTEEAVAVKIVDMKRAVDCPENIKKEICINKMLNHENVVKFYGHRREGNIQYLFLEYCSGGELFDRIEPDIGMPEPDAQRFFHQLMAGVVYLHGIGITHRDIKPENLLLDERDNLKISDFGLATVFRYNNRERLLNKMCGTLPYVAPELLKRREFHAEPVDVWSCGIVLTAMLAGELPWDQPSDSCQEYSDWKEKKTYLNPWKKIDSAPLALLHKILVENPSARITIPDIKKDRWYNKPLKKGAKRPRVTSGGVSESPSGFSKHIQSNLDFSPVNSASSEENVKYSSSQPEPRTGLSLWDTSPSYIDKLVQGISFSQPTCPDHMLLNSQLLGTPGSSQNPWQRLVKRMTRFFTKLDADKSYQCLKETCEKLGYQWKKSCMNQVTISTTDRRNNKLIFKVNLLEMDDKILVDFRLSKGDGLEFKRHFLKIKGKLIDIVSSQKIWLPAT

[4] = target: T2, Serine/threonine-protein kinase Chk1 (Homo sapiens); details: at 10 µM
[5] = target: Serine/threonine-protein kinase Chk2 (Homo sapiens) (UniProt O96017); details: at 1 µM
Chain of Serine/threonine-protein kinase Chk2 (Homo sapiens) (O96017 whole entry, canonical isoform): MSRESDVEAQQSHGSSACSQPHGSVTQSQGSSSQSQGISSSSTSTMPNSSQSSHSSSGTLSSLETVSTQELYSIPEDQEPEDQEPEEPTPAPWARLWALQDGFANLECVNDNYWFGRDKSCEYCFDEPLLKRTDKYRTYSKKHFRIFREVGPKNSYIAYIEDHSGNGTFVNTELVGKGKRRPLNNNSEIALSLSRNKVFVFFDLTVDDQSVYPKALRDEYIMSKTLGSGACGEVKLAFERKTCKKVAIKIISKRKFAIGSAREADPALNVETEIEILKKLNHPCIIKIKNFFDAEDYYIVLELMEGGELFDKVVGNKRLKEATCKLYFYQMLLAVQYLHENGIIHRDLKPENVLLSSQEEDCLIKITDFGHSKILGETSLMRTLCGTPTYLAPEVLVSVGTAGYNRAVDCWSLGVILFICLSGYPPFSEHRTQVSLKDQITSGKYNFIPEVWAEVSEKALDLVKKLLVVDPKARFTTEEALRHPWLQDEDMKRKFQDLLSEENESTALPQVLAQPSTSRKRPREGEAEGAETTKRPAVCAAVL

[6] = target: Serine/threonine-protein kinase Chk2 (Homo sapiens) (UniProt O96017); details: at 10 µM
[7] = target: Casein kinase I isoform delta (Homo sapiens) (UniProt P48730); details: at 1 µM
Chain of Casein kinase I isoform delta (Homo sapiens) (P48730 whole entry, looked up, canonical isoform): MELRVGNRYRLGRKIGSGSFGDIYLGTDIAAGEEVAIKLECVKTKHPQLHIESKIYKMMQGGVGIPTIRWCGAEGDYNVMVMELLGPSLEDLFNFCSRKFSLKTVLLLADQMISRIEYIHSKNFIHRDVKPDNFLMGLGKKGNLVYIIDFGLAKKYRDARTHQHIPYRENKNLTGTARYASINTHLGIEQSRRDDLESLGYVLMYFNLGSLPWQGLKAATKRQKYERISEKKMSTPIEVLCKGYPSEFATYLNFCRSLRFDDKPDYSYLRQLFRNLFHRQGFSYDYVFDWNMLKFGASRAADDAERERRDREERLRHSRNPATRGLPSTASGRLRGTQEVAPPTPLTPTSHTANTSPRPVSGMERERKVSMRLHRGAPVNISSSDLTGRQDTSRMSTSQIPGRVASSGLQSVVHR

[8] = target: Casein kinase I isoform delta (Homo sapiens) (UniProt P48730); details: at 10 µM
[9] = target: Casein kinase II subunit alpha' (Homo sapiens) (UniProt P19784); details: at 1 µM
Chain of Casein kinase II subunit alpha' (Homo sapiens) (P19784 whole entry, looked up): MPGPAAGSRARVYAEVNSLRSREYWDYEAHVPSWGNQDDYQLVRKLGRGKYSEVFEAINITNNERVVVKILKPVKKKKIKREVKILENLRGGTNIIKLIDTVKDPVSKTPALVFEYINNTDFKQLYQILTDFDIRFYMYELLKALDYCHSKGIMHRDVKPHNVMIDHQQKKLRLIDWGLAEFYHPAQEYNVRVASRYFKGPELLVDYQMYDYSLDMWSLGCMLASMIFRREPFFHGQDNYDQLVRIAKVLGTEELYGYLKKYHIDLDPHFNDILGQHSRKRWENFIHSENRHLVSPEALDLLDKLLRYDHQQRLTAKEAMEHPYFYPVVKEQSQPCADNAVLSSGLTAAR

[10] = target: Casein kinase II subunit alpha' (Homo sapiens) (UniProt P19784); details: at 10 µM
[11] = target: Dual specificity protein kinase CLK2 (Homo sapiens) (UniProt P49760); details: at 1 µM
Chain of Dual specificity protein kinase CLK2 (Homo sapiens) (P49760 whole entry, looked up): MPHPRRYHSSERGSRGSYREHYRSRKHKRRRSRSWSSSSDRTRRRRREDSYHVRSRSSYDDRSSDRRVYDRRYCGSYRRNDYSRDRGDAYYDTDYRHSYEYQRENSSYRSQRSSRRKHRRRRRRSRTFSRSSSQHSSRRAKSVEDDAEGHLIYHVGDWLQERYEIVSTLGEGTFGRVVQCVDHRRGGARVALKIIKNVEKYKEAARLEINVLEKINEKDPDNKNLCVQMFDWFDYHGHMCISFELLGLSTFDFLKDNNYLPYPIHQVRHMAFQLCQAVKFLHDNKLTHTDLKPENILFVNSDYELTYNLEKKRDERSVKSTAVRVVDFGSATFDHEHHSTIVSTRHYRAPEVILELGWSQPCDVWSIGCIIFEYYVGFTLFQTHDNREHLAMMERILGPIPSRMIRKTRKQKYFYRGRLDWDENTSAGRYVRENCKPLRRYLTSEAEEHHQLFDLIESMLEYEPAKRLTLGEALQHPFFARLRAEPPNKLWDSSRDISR

[12] = target: Dual specificity protein kinase CLK2 (Homo sapiens) (UniProt P49760); details: at 10 µM
[13] = target: Dual specificity protein kinase CLK3 (Homo sapiens) (UniProt P49761); details: at 1 µM
Chain of Dual specificity protein kinase CLK3 (Homo sapiens) (P49761 whole entry, looked up, canonical isoform): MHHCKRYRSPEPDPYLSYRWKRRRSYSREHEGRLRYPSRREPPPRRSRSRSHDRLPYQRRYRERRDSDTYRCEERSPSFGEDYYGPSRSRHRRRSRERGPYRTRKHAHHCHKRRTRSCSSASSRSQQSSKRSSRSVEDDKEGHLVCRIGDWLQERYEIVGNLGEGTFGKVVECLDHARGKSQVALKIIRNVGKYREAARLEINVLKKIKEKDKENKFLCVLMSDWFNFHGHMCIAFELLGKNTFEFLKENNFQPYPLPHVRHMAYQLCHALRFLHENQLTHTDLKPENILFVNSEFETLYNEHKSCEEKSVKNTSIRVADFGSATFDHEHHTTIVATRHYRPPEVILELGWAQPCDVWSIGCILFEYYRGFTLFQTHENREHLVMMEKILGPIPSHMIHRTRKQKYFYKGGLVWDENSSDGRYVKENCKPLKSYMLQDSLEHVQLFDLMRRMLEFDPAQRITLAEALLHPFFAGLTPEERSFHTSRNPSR

[14] = target: Dual specificity protein kinase CLK3 (Homo sapiens) (UniProt P49761); details: at 10 µM
[15] = target: Casein kinase I isoform gamma-1 (Homo sapiens) (UniProt Q9HCP0); details: at 1 µM
Chain of Casein kinase I isoform gamma-1 (Homo sapiens) (Q9HCP0 whole entry, looked up, canonical isoform): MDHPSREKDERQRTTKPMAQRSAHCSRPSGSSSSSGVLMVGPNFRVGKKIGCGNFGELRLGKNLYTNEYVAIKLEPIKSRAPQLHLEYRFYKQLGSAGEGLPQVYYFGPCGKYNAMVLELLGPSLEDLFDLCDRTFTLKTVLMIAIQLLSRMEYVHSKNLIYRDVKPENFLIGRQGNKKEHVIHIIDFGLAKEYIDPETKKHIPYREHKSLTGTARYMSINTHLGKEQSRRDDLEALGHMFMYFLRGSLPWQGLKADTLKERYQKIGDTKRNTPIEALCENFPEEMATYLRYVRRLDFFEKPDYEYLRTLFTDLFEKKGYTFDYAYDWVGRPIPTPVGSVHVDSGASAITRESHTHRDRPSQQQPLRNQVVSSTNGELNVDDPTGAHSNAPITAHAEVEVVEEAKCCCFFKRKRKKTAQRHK

[16] = target: Casein kinase I isoform gamma-1 (Homo sapiens) (UniProt Q9HCP0); details: at 10 µM
[17] = target: T3, Casein kinase II (Homo sapiens) (UniProt P67870+P68400+P19784); details: at 1 µM
T3 sequence (P19784 whole entry, looked up): as the sequence (P19784 whole entry, looked up) above
T3 sequence (P67870 whole entry, looked up): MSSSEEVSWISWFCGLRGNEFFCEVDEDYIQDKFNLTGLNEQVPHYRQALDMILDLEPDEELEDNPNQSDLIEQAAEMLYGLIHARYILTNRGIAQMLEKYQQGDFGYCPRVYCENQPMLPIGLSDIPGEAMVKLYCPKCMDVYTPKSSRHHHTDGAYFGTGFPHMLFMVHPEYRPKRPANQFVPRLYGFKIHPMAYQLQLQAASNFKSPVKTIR
T3 sequence (P68400 whole entry, looked up): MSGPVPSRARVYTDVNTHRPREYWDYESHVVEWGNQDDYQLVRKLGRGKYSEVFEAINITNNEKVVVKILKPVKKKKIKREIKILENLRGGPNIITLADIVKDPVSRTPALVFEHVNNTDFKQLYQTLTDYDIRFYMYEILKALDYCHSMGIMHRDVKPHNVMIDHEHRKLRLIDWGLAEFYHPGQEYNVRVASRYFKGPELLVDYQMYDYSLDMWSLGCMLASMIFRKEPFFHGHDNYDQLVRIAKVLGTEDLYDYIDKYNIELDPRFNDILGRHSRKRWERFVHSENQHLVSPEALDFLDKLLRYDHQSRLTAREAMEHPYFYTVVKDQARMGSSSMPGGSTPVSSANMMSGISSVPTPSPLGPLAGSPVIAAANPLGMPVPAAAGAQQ

[18] = target: T3, Casein kinase II (Homo sapiens); details: at 10 µM
[19] = target: Tyrosine-protein kinase CSK (Homo sapiens) (UniProt P41240); details: at 1 µM
Chain of Tyrosine-protein kinase CSK (Homo sapiens) (P41240 2-450 limits assumed): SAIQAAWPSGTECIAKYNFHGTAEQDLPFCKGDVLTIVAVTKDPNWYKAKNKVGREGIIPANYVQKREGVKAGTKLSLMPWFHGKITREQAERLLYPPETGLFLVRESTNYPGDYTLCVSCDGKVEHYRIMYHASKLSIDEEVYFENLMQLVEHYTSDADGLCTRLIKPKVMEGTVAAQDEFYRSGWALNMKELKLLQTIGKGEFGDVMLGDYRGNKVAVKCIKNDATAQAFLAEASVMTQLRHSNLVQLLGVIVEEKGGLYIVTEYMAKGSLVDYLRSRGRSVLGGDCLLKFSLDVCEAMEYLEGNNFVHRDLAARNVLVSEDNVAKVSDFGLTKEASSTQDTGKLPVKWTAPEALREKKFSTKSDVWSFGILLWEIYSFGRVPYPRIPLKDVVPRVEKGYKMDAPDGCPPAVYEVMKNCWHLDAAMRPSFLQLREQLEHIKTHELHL

[20] = target: Tyrosine-protein kinase CSK (Homo sapiens) (UniProt P41240); details: at 10 µM

Row | Structure (SMILES) | residual activity [1] [%] | residual activity [2] [%] | residual activity [3] [%] | residual activity [4] [%] | residual activity [5] [%] | residual activity [6] [%] | residual activity [7] [%] | residual activity [8] [%] | residual activity [9] [%] | residual activity [10] [%] | residual activity [11] [%] | residual activity [12] [%] | residual activity [13] [%] | residual activity [14] [%] | residual activity [15] [%] | residual activity [16] [%] | residual activity [17] [%] | residual activity [18] [%] | residual activity [19] [%] | residual activity [20] [%]
1 | O=C1NC(=O)c2c1c1c3ccccc3n3c1c1c2c2ccccc2n1C1CCC3O1 | 71 | 66 | 25 | 20 | 26 | 24 | 75 | 75 | 63 | 49 | 100 | 92 | 95 | 85 |  |  |  |  |  | 
2 | COC(=O)[C@@]1(O)C[C@H]2O[C@]1(C)n1c3ccccc3c3c4c(c5c6ccccc6n2c5c31)C(=O)NC4 | 10 | 2 | 1 | -1 | 3 | 1 | 79 | 37 | 108 | 90 | 1 | 4 | 72 | 33 | 93 | 57 | 93 | 82 | 71 | 18
3 | N/C(=N\[N+](=O)[O-])N/N=C\c1ccc(-c2cccc([N+](=O)[O-])c2)o1 |  |  |  |  | 91 | 75 | 80 | 76 |  |  |  |  | 93 | 86 | 88 | 82 | 97 | 89 | 122 | 100
4 | COc1ccc2c(c[n+](C)c3c4cc5c(cc4ccc23)OCO5)c1OC |  |  | 86 | 99 | 73 | 90 |  |  | 126 |  | 120 | 93 | 74 | 80 | 80 | 71 | 92 | 110 |  | 95
5 | COc1cc2ncnc(Nc3ccc(OCc4ccccc4)cc3)c2cc1OC | 100 | 87 | 101 | 87 | 8 | 3 | 77 | 79 | 121 | 99 | 117 | 93 | 82 | 87 | 95 | 95 | 92 | 116 | 84 | 62
6 | CN[C@@H]1C[C@H]2O[C@@](C)([C@@H]1OC)n1c3ccccc3c3c4c(c5c6ccccc6n2c5c31)C(=O)NC4 |  |  |  |  |  |  | 77 | 46 | 83 | 85 |  |  |  |  |  |  | 81 | 85 |  | 
7 | CCc1nc(-c2ccc(OC)cc2)[nH]c1-c1ccncc1 |  |  |  |  |  |  | 74 | 37 | 121 | 100 | 101 | 74 |  |  |  |  |  |  | 123 | 102
8 | C[S+]([O-])c1ccc(-c2nc(-c3ccc(F)cc3)c(-c3ccncc3)[nH]2)cc1 (stereo unspecified) | 98 | 108 | 104 | 97 | 90 | 90 |  |  | 122 | 105 | 114 | 94 | 98 | 98 | 119 | 61 | 100 | 104 | 103 | 98
9 | COc1cc(OC)c(/C=C2\C(=O)Nc3ccccc32)c(OC)c1 | 94 | 48 | 88 | 81 | 89 | 78 | 37 | 6 | 94 | 90 |  |  | 83 | 81 | 101 | 70 | 88 | 91 |  | 99
10 | COc1cc2nccc(Oc3ccc(NC(=O)Nc4cc(C)on4)c(Cl)c3)c2cc1OC | 76 |  |  |  |  |  |  |  |  |  |  |  |  |  |  |  |  |  |  | 
11 | CC(C)[C@H](CO)Nc1nc(Nc2cccc(Cl)c2)c2ncn(C(C)C)c2n1 | 23 | 5 | 99 | 86 | 96 | 38 | 74 | 23 |  |  | 8 | 1 | 55 | 11 | 10 | 1 | 99 | 96 |  | 65
12 | O=C1c2ccccc2-c2nc3nnnn3nc21 |  |  |  |  |  |  |  |  | 129 | 77 | 115 | 107 | 83 | 119 |  |  |  |  | 123 | 115
13 | O=C1Nc2ccc3ncsc3c2/C1=C/c1c[nH]cn1 | 5 | 3 | 35 | 8 | 50 | 15 | 23 | 4 | 12 | -1 | 8 | 3 | 38 | 3 | 70 | 28 | 30 | 1 | 104 | 96
14 | COc1ccc2c(c1)/C(=C/c1cnc[nH]1)C(=O)N2 | 32 | 7 | 77 | 30 | 67 | 25 | 81 | 37 |  | 32 | 50 | 10 |  |  |  | 67 |  |  |  | 
15 | CC(C)(C)c1cc(C=C(C#N)C#N)cc(Br)c1O |  |  | 105 | 105 | 96 | 99 | 99 | 48 | 121 | 113 | 99 | 103 | 100 | 108 | 104 | 97 | 113 | 114 | 103 | 105
16 | CCn1cnc2c(Nc3cccc(Cl)c3)nc(N[C@@H]3CCCC[C@@H]3N)nc21 | 8 | 0 | 83 | 28 | 59 | 12 | 89 | 51 |  |  | 10 | 4 | 76 | 30 | 30 | 6 | 91 | 57 |  | 69
17 | O=c1[nH]c2ccccc2n1C1CCN(Cc2ccc(-c3nc4cc5[nH]cnc5cc4nc3-c3ccccc3)cc2)CC1 | 104 | 105 | 102 | 88 | 95 | 87 | 84 | 53 | 113 | 95 | 98 | 76 |  | 76 | 90 | 62 | 89 | 101 | 112 | 89
18 | c1cc(-c2cnn3cc(-c4ccc(OCCN5CCCCC5)cc4)cnc23)ccn1 | 35 | 5 | 101 | 87 |  |  | 21 | 3 | 26 | 1 | 26 | 3 | 62 | 23 |  | 63 | 82 | 27 | 100 | 64
19 | O=[N+]([O-])/C=C/c1ccc2c(c1)OCO2 | 112 | 100 | 85 | 101 | 85 | 85 | 98 | 113 | 134 | 102 | 121 | 101 | 91 |  | 83 |  | 105 | 126 | 112 | 100
